Hit rate of the full screen: of about 48,000 compounds, about 13,000 (27%) showed an effect of 50% or more. This is one part of the list.
system: Wolbachia pipientis; assay: Anti-Wolbachia Cell-Based Screen; type: functional; design: scale not given: in the data most compounds retested in dose-response had high values; conditions: 5 µM

Row | Compound | Percent Effect [%]
1 | O=C(NCc1cc(Cl)ccn1)NCc1ccco1 | -0.04027
2 | CNC(=O)C1Cn2ccnc2C2(CCN(C(=O)c3ccccn3)CC2)O1 (centres undefined) | -8.502
3 | CCC(C)N(Cc1sccc1C)C(=O)c1cc(N)ccn1 (centres undefined) | 107.3
4 | CCNC(=O)C1CCN(c2cc(-c3ccccc3)nc3cc(C)nn23)C1 (centres undefined) | -12.78
5 | O=C(CO)N1CCc2onc(Cn3cccn3)c2C1 | 6.984
6 | FC(F)(F)c1cc(C2CCCN(c3cnccn3)C2)n2ccnc2n1 (centres undefined) | 112.2
7 | CC(=O)NCC(=O)NC1CCc2c(ccc(=O)n2CC2CC2)C1 (centres undefined) | -21.87
8 | CC(C)NC(=O)NC[C@H]1OC[C@@H](NCc2ccc(S(C)(=O)=O)cc2)[C@@H]1O | 9.83
9 | CC(=O)N(C)CC(=O)NC(CC(C)C)c1cccs1 (centres undefined) | 5.598
10 | COc1ccc(CN2CC[C@H]3CO[C@H](CNC(=O)N(C)C)[C@H]3C2)cc1.O=C(O)C(F)(F)F | -1.403
11 | CCN(CC)C(=O)CNC(=O)c1c[nH]c2ccc(OC)cc12 | -4.616
12 | CCn1cc(CN2CCCN(C(=O)CCSC)CC2)cn1 | 96.36
13 | NC(=O)CCn1nnc(-c2cc3ccccc3o2)n1 | 8.655
14 | CC(Cn1cccn1)NC(=O)Nc1nccs1 (centres undefined) | -3.735
15 | O=C(CC1CCCC1)N1CCC(c2nnc(-c3ccccn3)o2)CC1 | 116.1
16 | Cc1n[nH]c(C)c1CCN(C)C(=O)c1ccc(CCC(C)(C)O)cc1 | 11.25
17 | COc1ccc(CN2CC(O)CN(C(=O)OCC(C)(C)C)CC2=O)cc1 (centres undefined) | 112.6
18 | NC(=O)c1c[nH]nc1NC(=O)c1ccc(Cl)cc1 | 91.07
19 | COc1ccccc1CCN(C)C(=O)NC(C)c1nncn1C (centres undefined) | 3.532
20 | O=C(NCN1CCc2ccccc2C1)c1cnccn1 | -0.1611
21 | CN(c1ncc(S(N)(=O)=O)s1)C1CCC1 | 11.92
22 | CC(C)(C)NC(=O)C[C@@H]1CCNC[C@@H]1Cc1cc(C(C)(C)C)on1 | -4.858

Row | Compound | Percent Effect [%]
23 | CCN(CC)CCN(CC(C)C)c1cc(C(F)(F)F)nc2ncnn12 | -0.1585
24 | CN(C)CCN1CCOCC2(CCCN(C(=O)c3ccoc3)C2)C1.O=C(O)C(F)(F)F.O=C(O)C(F)(F)F (centres undefined) | -7.918
25 | CN(Cc1ccccc1)C(=O)CS(=O)(=O)Cc1ccc(Cl)c(Cl)c1 | -2.386
26 | COCCN1CC(O)CN(C(=O)c2ccc(SC)cc2)CC1=O (centres undefined) | 110.7
27 | COc1ccc(Cc2noc(C3=NN(C)C(=O)CC3)n2)cc1OC | -17.82
28 | Cc1nc(CN2C[C@@H]3CN(C(=O)c4ccoc4C)C[C@@H]3C2)cs1 | 104.4
29 | c1ncn(CC2CCCN(Cc3nc(C4CC4)no3)C2)n1 (centres undefined) | -1.701
30 | Fc1ccc(CCN2CCC(c3nnc(-c4cccnc4)o3)CC2)cc1 | -17.22
31 | Cc1nc2c(c(Nc3ccccn3)n1)CN(S(C)(=O)=O)CC2 | 109
32 | CCc1cccc2cc(CN)c(=O)[nH]c12 | 94.88
33 | C=Cc1ccc(CN2CCCC3(CNC(=O)c4ccccc4O3)C2)cc1 (centres undefined) | 88.72
34 | COCC(=O)NCCC(=O)N1CCN(S(=O)(=O)c2ccc(Br)cc2)CC1 | 15.42
35 | COc1ccc(CCNC(=O)NC2CCCC2)cc1OC | 1.175
36 | CC(=O)N1Cc2ccccc2C[C@H]1C(=O)N(C)Cc1ccccn1 | -7.664
37 | CS(=O)(=O)N1CCOCC2(CCN(c3cnccn3)CC2)C1 | -8.044
38 | N#Cc1ccc(CN2CCN(C(=O)c3cc(C4CC4)[nH]n3)CC2)cc1 | -3.632
39 | CCc1ccc(C2COCCN2C(=O)Nc2ccc(C#N)cc2)o1 (centres undefined) | -6.805
40 | Cc1ncc(CC(=O)N2CCC(N3C[C@@H](C)O[C@@H](C)C3)CC2)c(=O)[nH]1 | -13.09
41 | CCc1n[nH]c(C2CN(C(=O)Cn3ccccc3=O)CCO2)n1 (centres undefined) | 10.71
42 | CC(C)CN1CCN(C(=O)c2cc(=O)c3ccccc3[nH]2)CC1 | -0.8051
43 | CC(=O)NCCCSC1CCN(c2c(F)cccc2F)C1=O (centres undefined) | 8.134
44 | CCc1ncc2c(n1)CN(Cc1nnc(C)o1)CC2 | 12.23

Row | Compound | Percent Effect [%]
45 | O=C(C1CCCC1)N1CC2(CCN(C3COC3)C2)OCc2ccccc21 (centres undefined) | 114.9
46 | Cc1cc(C(=O)N2CCCC(c3nccn3C)C2)cc(S(N)(=O)=O)c1C (centres undefined) | 99.7
47 | COCC(=O)N1CCC2(CC1)CN(c1ncccn1)CCO2 | -1.945
48 | CCc1noc(CN(C)CCC(=O)Nc2ccc(Cl)cc2)n1 | -6.397
49 | CCn1cc(NC(=O)c2cccc(OCC(F)(F)F)n2)cn1 | 10.55
50 | CN(C)C(=O)[C@H]1C[C@@H]2CN(c3ncccn3)C[C@H]1O2 | 10.85
51 | Cn1nccc1CN1CCCC(COc2ccccc2F)C1 (centres undefined) | 162.8
52 | Cc1ccc(OCC(=O)NCc2ccco2)nc1 | -11.41
53 | O=C(c1ccc(O)cc1)N1CCN(C(=O)c2ccc3c(c2)COC3)CC1 | -5.572
54 | CC(C)Nc1nc2c(s1)C(=O)CN(C(=O)NCc1ccccc1)C2 | 95.64
55 | CC(C)(C)c1cnc(CN2CCC(NC(=O)CC3CCCC3)CC2)o1 | 1.419
56 | O=C1CO[C@H](c2ccc(NS(=O)(=O)Cc3ccccc3)cc2)[C@@H](CO)N1 | -3.508
57 | O=C(NCC1(O)CCSC1)c1cccc(-n2cccn2)c1 (centres undefined) | 105.6
58 | O=c1[nH]c2ccccc2cc1CN(Cc1ccccn1)CC1CCCO1 (centres undefined) | 7.522
59 | C=C(C)CN(CC)C(=O)Nc1ccccc1CN(C)C(C)=O | 4.408
60 | O=c1n(CC2CC2)nc(C2CCNCC2)n1Cc1ccccc1 | 0.2019
61 | Cc1cnc(C)c(N2CCC3(CCCN(C4CCOCC4)C3=O)C2)n1 (centres undefined) | 106.2
62 | CNC(=O)C1(c2cnccn2)CCCN1C(=O)c1ccccn1 (centres undefined) | 81.35
63 | Cn1ncc(NC(=O)c2noc3c2CCCC3)c1C(N)=O | 112.2
64 | CCS(=O)(=O)N1CCC(c2nccn2Cc2ccccn2)CC1 | -0.918
65 | Cc1cnn(CC2CCCN2C(=O)c2cccnc2-n2cncn2)c1 (centres undefined) | 106.4
66 | O=C(NCC1CCOC1)c1cc(-c2cccc(Cl)c2)on1 (centres undefined) | 10.92

Row | Compound | Percent Effect [%]
67 | COCc1nn(CC2CC2)c2c1CN(Cc1ccco1)CC2.O=C(O)C(F)(F)F | -26.88
68 | CCn1c(CN2CCCC(Cn3cncn3)C2)nc2c(F)cccc21 (centres undefined) | -3.133
69 | CCN1CC(=O)c2sc(NC(C)C)nc2C1 | 96.98
70 | CC(O)(CNC(=O)c1cccnc1-n1cccn1)c1ccsc1 (centres undefined) | 107.4
71 | CCOc1cc(C)nc(N2CCN(C(=O)c3ccnn3C)CC2)n1 | 4.776
72 | COc1cc2c(cc1CN1CCCCC1CN1CCOCC1)CCC2 (centres undefined) | 26.24
73 | CC(C)c1cnc(CNc2c(F)cccc2-n2cccn2)o1 | 11.31
74 | Cc1ncsc1CN1CC[C@H]2OCC[C@@]2(C(=O)NC2CC2)C1.O=C(O)C(F)(F)F | 0.183
75 | O=C(COc1cccc(F)c1)N1C[C@@H](CN2CCCC2)C[C@H](CO)C1 | -0.02776
76 | CCc1nc(C2CCCN(C(=O)C3=NN(CC)C(=O)CC3)C2)no1 (centres undefined) | 20.67
77 | CC1CCc2nc(NC(=O)CN(C)C(=O)c3ccco3)sc2C1 (centres undefined) | 6.016
78 | O=C(Nc1ccc(F)cc1F)NC1(CO)CCOCC1 | -12.95
79 | O=C1OCCN1Cc1ccc(C(F)(F)F)cc1F | -29.22
80 | Cc1ncsc1C(=O)N1CCC(O)(Cn2c(C)cc3ccncc32)CC1 | 102
81 | Cc1nn(C)c(C)c1S(=O)(=O)N(C)Cc1nn(C)c(Cl)c1Cl | -26.42
82 | Cc1ccc2c(c1)OC(C)CN2C(=O)CCc1cccnc1 (centres undefined) | 9.162
83 | c1cc(-c2nnc([C@H]3CCN(C4CCOCC4)C3)o2)ccn1 | -3.579
84 | O=C(O)C(F)(F)F.O=C(c1cc(C2CC2)on1)N1C[C@@H]2COC[C@]2(COc2cccnc2)C1 | 101.2
85 | CCCn1nc(C(=O)NCc2nnc3n2CCC3)ccc1=O | 10.17
86 | Cn1ccnc1-c1noc(NCc2ccccc2)n1 | -0.05664
87 | Cn1cc(Cl)c(C(=O)N2CCCN(C3Cc4ccccc4C3)CC2)n1 | 3
88 | Cc1c(NCCCOc2cccc(C#N)c2)cccc1C(N)=O | -5.343

Row | Compound | Percent Effect [%]
89 | CCC1CN(C(=O)c2ccccc2N(C)C)CCN1C(C)C (centres undefined) | -1.815
90 | N#Cc1cccc(S(=O)(=O)N(CC2CCC2)c2cn[nH]c2)c1 | -4.525
91 | CCCc1noc(CNc2cc(C[S+](C)[O-])ccc2Cl)n1 (centres undefined) | -7.446
92 | Cc1noc(CN(Cc2ccc3c(c2)OCCO3)Cc2ccco2)n1 | -7.452
93 | Cn1nc(C(C)(C)C)cc1NC(=O)Cn1ccccc1=O | 13.92
94 | Cc1cc(N2CCOC(c3ccncn3)C2)ncn1 (centres undefined) | 99.32
95 | CC(=O)Nc1nc(CN2CCOC(Cn3cncn3)C2)cs1 (centres undefined) | 64.84
96 | CCn1nccc1CN(C)C(=O)Cn1nc(C)cc1C | 69.47
97 | CCCNC(=O)c1ccc(-c2ccco2)[nH]c1=O | 7.034
98 | COc1cc(NC(=O)c2cc(C)sc2C)c(C(=O)N(C)C)cc1OC | -0.1136
99 | CCc1n[nH]c(C2CN(C(=O)CCc3cccs3)CCO2)n1 (centres undefined) | 3.606
100 | Cc1cccc2[nH]c(C3CCCN3Cc3ccc(CO)o3)nc12 (centres undefined) | -7.499
101 | CC(C)OCCN1CCN(C(=O)c2cccc(CC#N)c2)CC1 | 4.967
102 | CN1CCCN(Cc2nc(Cc3ccccc3)n[nH]2)CC1 | 19.97
103 | Cc1cc(-c2cccc(-c3ccn(CCCO)n3)c2)nc(N(C)C)n1 | 105.4
104 | CC(C)(O)CSCCNC(=O)c1cc(F)ccc1F | 5.192
105 | COc1ccc(C(=O)N2CCCC(n3cncn3)C2)nn1 (centres undefined) | 89.87
106 | Cc1cccc(N2Cc3nc(=O)[nH]n3C2=O)c1 | 2.871
107 | O=C(CCc1cc(Cl)no1)N1CCCCC1CCn1ccnc1 (centres undefined) | -6.627
108 | CC(C)(C)c1n[nH]c(C2CN(C(=O)c3cnc[nH]3)CCO2)n1 (centres undefined) | 97.58
109 | CCc1cc(N2CCSCC2)n2nc(C)c(C)c2n1 | 8.974

Reference: ChEMBL document CHEMBL3988442, “University of Dundee, Small-Polar-MMV Screening Library” (2021)
